# Where “and” joins values, the source holds several entries; their conditions need not be identical. Identical values can stand only once. Out of some 5,500 compounds screened, about 2,000 (36%) were called active. Another 18% or so got no clear call; they are omitted. The list shows a part of the results. Values without a mark were called inactive. Rule as the data show it: active = normalized growth mostly below about 0.91 (no sharp cut-off); inconclusive = no clear call, values can overlap the other calls; inactive = mostly above about 0.92.
# Experiment: chemical genetic growth profiling, strain panel (AID 1159580);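 also: tested at 20 µM; growth read once vehicle control cultures reached saturation at 30 °C; 1 = growth at the plate median or of vehicle wells; lower values mean less growth of the strain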
# Conditions: S. cerevisiae deletion strains, growth OD
smiles,measurement,setting,value
Nc1c2ccccc2nc2ccccc12 (tested in a mixture with another compound),normalized growth,"locus YAL013W, strain DEP1, hits give low values",0.822 (active)
same,normalized growth,"locus YAL021C, strain ccr4, hits give low values",0.67 (active)
same,normalized growth,"locus YAL026C, strain drs2, hits give low values",0.541 (active)
same,normalized growth,"locus YAL030W, strain snc1, hits give low values",0.679 (active)
same,normalized growth,"locus YBL061C, strain skt5, hits give low values",0.795 (active)
same,normalized growth,"locus YBR009C, strain hhf1, hits give low values",0.495 (active)
same,normalized growth,"locus YBR021W, strain FUR4, hits give low values",0.985
same,normalized growth,"locus YBR023C, strain chs3, hits give low values",0.751 (active)
same,normalized growth,"locus YBR171W, strain sec66, hits give low values",0.964
same,normalized growth,"locus YBR229C, strain ROT2, hits give low values",0.976
same,normalized growth,"locus YBR231C, strain swc5, hits give low values",0.677 (active)
same,normalized growth,"locus YBR279W, strain paf1, hits give low values",0.555 (active)
same,normalized growth,"locus YCL011C, strain gbp2, hits give low values",0.704 (active)
same,normalized growth,"locus YCL016C, strain dcc1, hits give low values",0.467 (active)
same,normalized growth,"locus YCL029C, strain bik1, hits give low values",0.485 (active)
same,normalized growth,"locus YCL061C, strain MRC1, hits give low values",0.842 (active)
same,normalized growth,"locus YCL069W, strain vba3, hits give low values",0.777 (active)
same,normalized growth,"locus YCR088W, strain abp1, hits give low values",0.682 (active)
same,normalized growth,"locus YDL005C, strain med2, hits give low values",0.801 (active)
same,normalized growth,"locus YDL035C, strain GPR1, hits give low values",0.507 (active)
same,normalized growth,"locus YDL040C, strain nat1, hits give low values",0.875 (active)
same,normalized growth,"locus YDL074C, strain BRE1, hits give low values",0.498 (active)
same,normalized growth,"locus YDL101C, strain DUN1, hits give low values",0.76 (active)
same,normalized growth,"locus YDL134C, strain PPH21, hits give low values",0.629 (active)
same,normalized growth,"locus YDL185W, strain tfp1, hits give low values",0.998
same,normalized growth,"locus YDL192W, strain arf1, hits give low values",0.691 (active)
same,normalized growth,"locus YDR001C, strain nth1, hits give low values",0.956
same,normalized growth,"locus YDR069C, strain doa4, hits give low values",0.519 (active)
same,normalized growth,"locus YDR101C, strain arx1, hits give low values",0.593 (active)
same,normalized growth,"locus YDR137W, strain rgp1, hits give low values",0.572 (active)
same,normalized growth,"locus YDR150W, strain NUM1, hits give low values",0.883 (active)
same,normalized growth,"locus YDR159W, strain sac3, hits give low values",0.773 (active)
same,normalized growth,"locus YDR162C, strain NBP2, hits give low values",0.718 (active)
same,normalized growth,"locus YDR297W, strain sur2, hits give low values",0.749 (active)
same,normalized growth,"locus YDR318W, strain mcm21, hits give low values",0.655 (active)
same,normalized growth,"locus YDR334W, strain swr1, hits give low values",0.943
same,normalized growth,"locus YDR335W, strain msn5, hits give low values",0.807 (active)
same,normalized growth,"locus YDR388W, hits give low values",0.406 (active)
same,normalized growth,"locus YDR392W, strain spt3, hits give low values",0.6 (active)
same,normalized growth,"locus YDR502C, strain sam2, hits give low values",0.606 (active)
same,normalized growth,"locus YEL003W, strain gim4, hits give low values",0.665 (active)
same,normalized growth,"locus YEL037C, strain rad23, hits give low values",0.763 (active)
same,normalized growth,"locus YEL061C, strain CIN8 (second series), hits give low values",0.887 (active)
same,normalized growth,"locus YEL061C, strain CIN8, hits give low values",0.838 (active)
same,normalized growth,"locus YER015W, strain faa2, hits give low values",0.821 (active)
same,normalized growth,"locus YER016W, strain bim1, hits give low values",0.686 (active)
same,normalized growth,"locus YER110C, hits give low values",0.996
same,normalized growth,"locus YER111C, strain swi4, hits give low values",0.904 (active)
same,normalized growth,"locus YER155C, strain BEM2 (second series), hits give low values",0.774 (active)
same,normalized growth,"locus YER155C, strain BEM2, hits give low values",0.89 (active)
same,normalized growth,"locus YER167W, strain BCK2, hits give low values",0.58 (active)
same,normalized growth,"locus YFR010W, strain ubp6, hits give low values",0.627 (active)
same,normalized growth,"locus YGL078C, strain dbp3, hits give low values",0.778 (active)
same,normalized growth,"locus YGL086W, strain mad1, hits give low values",0.618 (active)
same,normalized growth,"locus YGL167C, strain pmr1, hits give low values",0.927
same,normalized growth,"locus YGL173C, strain kem1, hits give low values",0.656 (active)
same,normalized growth,"locus YGL227W, strain vid30, hits give low values",0.836 (active)
same,normalized growth,"locus YGL240W, strain doc1, hits give low values",0.874 (active)
same,normalized growth,"locus YGL248W, strain PDE1, hits give low values",0.559 (active)
same,normalized growth,"locus YGL253W, strain hxk2, hits give low values",0.582 (active)
same,normalized growth,"locus YGR078C, strain PAC10, hits give low values",0.703 (active)
same,normalized growth,"locus YGR135W, strain pre9, hits give low values",0.704 (active)
same,normalized growth,"locus YGR229C, strain SMI1, hits give low values",0.68 (active)
same,normalized growth,"locus YGR252W, strain gcn5, hits give low values",0.461 (active)
same,normalized growth,"locus YHR013C, strain ard1, hits give low values",0.494 (active)
same,normalized growth,"locus YHR027C, strain rpn1, hits give low values",0.853 (active)
same,normalized growth,"locus YHR030C, strain SLT2, hits give low values",0.749 (active) and 0.474 (active)
same,normalized growth,"locus YHR079C, strain IRE1 (second series), hits give low values",0.531 (active)
same,normalized growth,"locus YHR079C, strain IRE1, hits give low values",0.484 (active)
same,normalized growth,"locus YHR129C, strain ARP1, hits give low values",0.781 (active)
same,normalized growth,"locus YHR142W, strain chs7, hits give low values",0.729 (active)
same,normalized growth,"locus YHR200W, strain rpn10, hits give low values",0.735 (active)
same,normalized growth,"locus YIL066C, strain RNR3, hits give low values",0.775 (active)
same,normalized growth,"locus YIL073C, strain SPO22, hits give low values",0.535 (active)
same,normalized growth,"locus YIL125W, strain kgd1, hits give low values",0.9 (active)
same,normalized growth,"locus YIR030C, strain dcg1, hits give low values",0.575 (active)
same,normalized growth,"locus YJL092W, strain hpr5, hits give low values",0.802 (active)
same,normalized growth,"locus YJL095W, strain BCK1 (second series), hits give low values",0.766 (active)
same,normalized growth,"locus YJL095W, strain BCK1, hits give low values",0.474 (active) and 0.436 (active)
same,normalized growth,"locus YJL115W, strain asf1, hits give low values",0.849 (active)
same,normalized growth,"locus YJL129C, strain trk1, hits give low values",1.02
same,normalized growth,"locus YJL134W, strain LCB3, hits give low values",0.982
same,normalized growth,"locus YJL154C, strain vps35, hits give low values",0.859 (active)
same,normalized growth,"locus YJL164C, strain tpk1, hits give low values",0.562 (active)
same,normalized growth,"locus YJL166W, strain qcr8, hits give low values",0.693 (active)
same,normalized growth,"locus YJL168C, strain set2, hits give low values",0.946
same,normalized growth,"locus YJL187C, strain SWE1 (second series), hits give low values",0.565 (active)
same,normalized growth,"locus YJL187C, strain SWE1, hits give low values",0.813 (active)
same,normalized growth,"locus YJR043C, strain POL32, hits give low values",0.686 (active)
same,normalized growth,"locus YJR066W, strain TOR1, hits give low values",0.397 (active)
same,normalized growth,"locus YJR075W, strain HOC1, hits give low values",0.505 (active)

# — PubChem BioAssay AID1159580 (chemical genetic matrix, 2015)
